# This is one part of a sample in which the strongest signals are shown more often than they occur.
# B1: EUL D1A second (Oryza sativa) (protein)
# chain: GAATACTIGGVPVHTVRVFSAAGEDYCLTVRNGTACLAPKNPRDDYQHWIKDMRHSNKIRDEEGYPAFALVNKVTGEAIKHSTGQGHPVKLVPYNPEYQDESVLWTESKDVGKGFRCIRMVNNIYLNFDAFHGDKDHGGIHDGTEIVLWKWCEGDNQRWKILPWILEQKLISEEDLNSAVDHHHHHH
# Tests used:
# Assay in all cases: glycan array binding signal (z-score within array); higher = stronger binding
# Conditions in all cases: glycan notation: IUPAC condensed, linker removed
# [1] = target: Fuc(a1-2)Gal(b1-3)GlcNAc(b1-3)Gal(b1-4)Glc
# Summary of the method: (§1)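 Glycan array data came from 3228 arrays in the Consortium for Functional Glycomics database, and only arrays with an available protein sequence were kept. Glycan names were put into IUPAC-condensed notation, and columns mapping to the same glycan were averaged. The binding signal is a within-array Z-score, averaged across arrays of one protein sequence run at different concentrations or buffers and across linkers. A negative Z-score can be read as non-binding.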
# [2] = target: Fuc(a1-2)Gal(b1-3)GlcNAc(b1-3)GalNAc
# Summary of the method: as §1
# [3] = target: Fuc(a1-2)Gal(b1-3)[Fuc(a1-4)]GlcNAc(b1-2)Man(a1-3)[Fuc(a1-2)Gal(b1-3)[Fuc(a1-4)]GlcNAc(b1-2)Man(a1-6)]Man(b1-4)GlcNAc(b1-4)[Fuc(a1-6)]GlcNAc(b1-4)[Fuc(a1-6)]GlcNAc
# Summary of the method: as §1
# [4] = target: Fuc(a1-2)Gal(b1-3)[Fuc(a1-4)]GlcNAc(b1-3)[Gal(b1-4)GlcNAc(b1-6)]Gal(b1-4)Glc
# Summary of the method: as §1
# [5] = target: Fuc(a1-2)Gal3S(b1-4)GlcNAc
# Summary of the method: as §1
# [6] = target: Fuc(a1-2)Gal6S(b1-3)GlcNAc6S
# Summary of the method: as §1
# [7] = target: Fuc(a1-2)[GalNAc(a1-3)]Gal
# Summary of the method: as §1
# [8] = target: Fuc(a1-2)[GalNAc(a1-3)]Gal(b1-4)GlcNAc
# Summary of the method: as §1
# [9] = target: Fuc(a1-2)[GalNAc(a1-3)]Gal(b1-4)GlcNAc(b1-3)Gal(b1-4)GlcNAc
# Summary of the method: as §1
# [10] = target: Fuc(a1-2)[GalNAc(a1-4)]Gal(b1-4)GlcNAc
# Summary of the method: as §1
# [11] = target: Fuc(a1-2)[GalNAc(b1-3)]Gal
# Summary of the method: as §1
# [12] = target: Fuc(a1-3)[Gal(b1-4)]GlcNAc(b1-2)Man
# Summary of the method: as §1
# [13] = target: Fuc(a1-3)[Gal(b1-4)]GlcNAc(b1-3)Gal(b1-4)[Fuc(a1-3)]GlcNAc
# Summary of the method: as §1
# [14] = target: Fuc(a1-3)[Gal(b1-4)]GlcNAc(b1-3)GalNAc
# Summary of the method: as §1
# [15] = target: Fuc(a1-3)[Gal(b1-4)]GlcNAc6S
# Summary of the method: as §1
# Gal(a1-3)GalNAc = target: Gal(a1-3)GalNAc
# Summary of the method: as §1
# Gal(a1-4)GlcNAc = target: Gal(a1-4)GlcNAc
# Summary of the method: as §1
# Gal(b1-3)Gal = target: Gal(b1-3)Gal
# Summary of the method: as §1
# [16] = target: Gal(b1-3)GalNAc(b1-3)Gal(a1-4)Gal(b1-4)Glc
# Summary of the method: as §1
# [17] = target: Gal(b1-3)GlcNAc(b1-3)Gal(b1-4)GlcNAc(b1-2)[Gal(b1-3)GlcNAc(b1-3)Gal(b1-4)GlcNAc(b1-6)]Man(a1-6)[Gal(b1-3)GlcNAc(b1-3)Gal(b1-4)GlcNAc(b1-2)Man(a1-3)]Man(b1-4)GlcNAc(b1-4)[Fuc(a1-6)]GlcNAc
# Summary of the method: as §1
# [18] = target: Gal(b1-3)GlcNAc(b1-3)Gal(b1-4)GlcNAc(b1-3)Gal(b1-4)GlcNAc(b1-2)[Gal(b1-3)GlcNAc(b1-3)Gal(b1-4)GlcNAc(b1-3)Gal(b1-4)GlcNAc(b1-6)]Man(a1-6)[Gal(b1-3)GlcNAc(b1-3)Gal(b1-4)GlcNAc(b1-3)Gal(b1-4)GlcNAc(b1-2)Man(a1-3)]Man(b1-4)GlcNAc(b1-4)[Fuc(a1-6)]GlcNAc
# Summary of the method: as §1
# Gal(b1-4)Gal = target: Gal(b1-4)Gal
# Summary of the method: as §1
# Gal(b1-4)GlcNAc(b1-2)Man = target: Gal(b1-4)GlcNAc(b1-2)Man
# Summary of the method: as §1
# [19] = target: Gal(b1-4)GlcNAc(b1-2)Man(a1-3)[Man(a1-6)]Man(b1-4)GlcNAc(b1-4)GlcNAc
# Summary of the method: as §1
# [20] = target: Gal(b1-4)GlcNAc(b1-2)[Gal(b1-4)GlcNAc(b1-4)]Man(a1-3)[GlcNAc(b1-4)][Gal(b1-4)GlcNAc(b1-2)[Gal(b1-4)GlcNAc(b1-6)]Man(a1-6)]Man(b1-4)GlcNAc(b1-4)GlcNAc
# Summary of the method: as §1
# [21] = target: Gal(b1-4)GlcNAc(b1-2)[Gal(b1-4)GlcNAc(b1-6)]Man(a1-6)[GlcNAc(b1-4)][Gal(b1-4)GlcNAc(b1-2)Man(a1-3)]Man(b1-4)GlcNAc(b1-4)GlcNAc
# Summary of the method: as §1
# [22] = target: Gal(b1-4)GlcNAc(b1-3)Gal(b1-3)GlcNAc
# Summary of the method: as §1
# [23] = target: Gal(b1-4)GlcNAc(b1-3)Gal(b1-4)Glc
# Summary of the method: as §1
# [24] = target: Gal(b1-4)GlcNAc(b1-3)Gal(b1-4)GlcNAc
# Summary of the method: as §1
# [25] = target: Gal(b1-4)GlcNAc(b1-3)Gal(b1-4)GlcNAc(b1-2)[Gal(b1-4)GlcNAc(b1-3)Gal(b1-4)GlcNAc(b1-6)]Man(a1-6)[Gal(b1-4)GlcNAc(b1-3)Gal(b1-4)GlcNAc(b1-2)Man(a1-3)]Man(b1-4)GlcNAc(b1-4)[Fuc(a1-6)]GlcNAc
# Summary of the method: as §1
# [26] = target: Gal(b1-4)GlcNAc(b1-3)Gal(b1-4)GlcNAc(b1-3)Gal(b1-4)GlcNAc(b1-3)Gal(b1-4)GlcNAc(b1-3)Gal(b1-4)GlcNAc(b1-3)Gal(b1-4)GlcNAc(b1-2)Man(a1-3)[Gal(b1-4)GlcNAc(b1-3)Gal(b1-4)GlcNAc(b1-3)Gal(b1-4)GlcNAc(b1-3)Gal(b1-4)GlcNAc(b1-3)Gal(b1-4)GlcNAc(b1-3)Gal(b1-4)GlcNAc(b1-2)Man(a1-6)]Man(b1-4)GlcNAc(b1-4)GlcNAc
# Summary of the method: as §1
# [27] = target: Gal(b1-4)GlcNAc(b1-6)Gal(b1-4)GlcNAc
# Summary of the method: as §1
# [28] = target: Gal(b1-4)GlcNAc(b1-6)[Gal(b1-4)GlcNAc(b1-3)]GalNAc
# Summary of the method: as §1
binder,measurement,setting,value
B1,glycan array binding signal (z-score),[1],-1.01
same,glycan array binding signal (z-score),[2],-0.565
same,glycan array binding signal (z-score),[3],0.045
same,glycan array binding signal (z-score),[4],1.09
same,glycan array binding signal (z-score),[5],0.228
same,glycan array binding signal (z-score),[6],1.43
same,glycan array binding signal (z-score),[7],-0.789
same,glycan array binding signal (z-score),[8],-1.07
same,glycan array binding signal (z-score),[9],-0.086
same,glycan array binding signal (z-score),[10],0.772
same,glycan array binding signal (z-score),[11],-0.072
same,glycan array binding signal (z-score),[12],0.112
same,glycan array binding signal (z-score),[13],-0.106
same,glycan array binding signal (z-score),[14],0.566
same,glycan array binding signal (z-score),[15],-0.105
same,glycan array binding signal (z-score),Gal(a1-3)GalNAc,-1.42
same,glycan array binding signal (z-score),Gal(a1-4)GlcNAc,-1.01
same,glycan array binding signal (z-score),Gal(b1-3)Gal,-0.342
same,glycan array binding signal (z-score),[16],2.08
same,glycan array binding signal (z-score),[17],4.86
same,glycan array binding signal (z-score),[18],4.47
same,glycan array binding signal (z-score),Gal(b1-4)Gal,3.37
same,glycan array binding signal (z-score),Gal(b1-4)GlcNAc(b1-2)Man,1.59
same,glycan array binding signal (z-score),[19],-0.232
same,glycan array binding signal (z-score),[20],-0.986
same,glycan array binding signal (z-score),[21],-0.799
same,glycan array binding signal (z-score),[22],-0.245
same,glycan array binding signal (z-score),[23],-0.283
same,glycan array binding signal (z-score),[24],-0.532
same,glycan array binding signal (z-score),[25],3.31
same,glycan array binding signal (z-score),[26],0.069
same,glycan array binding signal (z-score),[27],-0.144
same,glycan array binding signal (z-score),[28],-0.385

# From the supplement of paper PMC8728848
